Records with an inconclusive call do not appear. Calls of active or inactive are those of the source. Unless noted, calls come from the whole dose curve; as a rule, active = well fitted curve in the direction sought with a large enough effect; inconclusive = small, poorly fitted or top-dose-only effect, or another doubt; inactive = no such curve, though single readings can be large; an effect the other way counts as inactive or inconclusive.
How the values were obtained:
[1] = qHTS to identify inhibitors of the type 1 interferon - major histocompatibility complex class I in skeletal muscle: primary screen against the NCATS LOPAC collection (AID 1347405);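 note: lytic HiBiT luminescence reporting HLA-B protein level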
Outline: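 Immortalized human C25cl48 myoblasts with HiBiT knocked into endogenous HLA-B*08:01 were stimulated with 4.0 ng/ml IFN-beta and given compounds in a 7-point, 1:4.3 titration from 46 uM final; after 24 hrs, lytic HiBiT luminescence was read.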

[2] = qHTS to identify inhibitors of the type 1 interferon - major histocompatibility complex class I in skeletal muscle: primary screen against the NCATS Pharmaceutical Collection (AID 1347407);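 note: luminescence of HiBiT knocked into endogenous HLA-B as interferon-induced MHC class I level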
Outline: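 A qHTS format is used: 8-point, 1:5 compound series with 46 uM top final concentration, applied alongside 4 ng/ml IFN-beta to HLA-B*08:01-HiBiT knock-in myoblasts. Luminescence is measured after 24 h treatment.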

[3] = qHTS for inhibitors of adenylyl cyclases using a fission yeast platform: a pilot screen against the NCATS LOPAC library (AID 1347410)
Outline: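 Inhibition of GNAS-stimulated AC9 activity in S. pombe was inferred from derepression of a PKA-repressed fbp1-GFP reporter, measured as cytometric fluorescence after 18 h at 30C with compounds at up to 57 µM.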

[4] = molecular target: Protein phosphatase 1D (Homo sapiens) (UniProt O15297); assay: RapidFire Mass Spectrometry qHTS Assay for Modulators of WT P53-Induced Phosphatase 1 (WIP1) (AID 1347424);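 note: amount of dephosphorylated VEPPL-S-QETFS peptide product formed by WIP1; series mostly up to about 63 µM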
Outline: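 WIP1 (10 nM final) was preincubated 1 h at room temperature with compounds in Tris-HCl pH 7.5, 30 mM MgCl2, TCEP, EGTA, BSA; 2 uM VEPPL-pS-QETFS phosphopeptide was added for 5 min, quenched with formic acid, and dephosphorylated product quantified by RapidFire MS.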

[5] = molecular target: Protein phosphatase 1D (Homo sapiens) (UniProt O15297); assay: Rhodamine-PBP qHTS Assay for Modulators of WT P53-Induced Phosphatase 1 (WIP1) (AID 1347425)
Outline: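 Steps: enzyme with Rh-PBP sensor and compounds, room-temperature incubation of 1 hr, baseline read, addition of VEPPL-pS-QETFS (10 uM final), kinetic fluorescence reads at 525/598 nm. Activity equals final minus baseline signal.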

[6] = Validation qHTS assay for inhibitors of Activation Induced Cytidine Deaminase (AID): UDG Counterscreen signal (AID 1347427)
Outline: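 Counterscreen read of UDG activity (2 U/mL, 4/3x) in the FRET deamination format with AID (1 uM, 4/3x), DJC20/DJC23 substrates (250 nM, 4x), 4 h at room temperature. NaOH stop, fluorescence at 560 ex/665 em.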

[7] = molecular target: Single-stranded DNA cytosine deaminase (Homo sapiens) (UniProt Q9GZX7); assay: Validation qHTS assay for inhibitors of Activation Induced Cytidine Deaminase (AID): AID signal (AID 1347429); note: potency is the fitted concentration of half-maximal effect
Outline: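 AID and UDG were combined and compounds added at final up to 114 uM, then DJC20/DJC23 FRET substrate was added for 4 hr at room temperature. NaOH was then added for 30 min before fluorescence was read at 540/590 nm.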

[8] = Primary qHTS for inhibitors of La Crosse Virus (LACV) - induced cell death in SH-SY5Y cells (AID 1508616);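 note: top concentration of the series differs between compounds; higher means more rescue of cells from virus-induced death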
Outline: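 Luminescent ATP readout (ATPLite 1step, 5 min room temperature) measured rescue from LACV-induced death after 6 days of infection at 0.01 MOI; normalized to infected DMSO wells and uninfected DMSO wells.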

[9] = molecular target: Calcium and integrin-binding protein 1 (Homo sapiens) (UniProt Q99828); assay: Primary qHTS for Identification of Calcium Integrin Binding Protein 1 (CIB1) Competitor (AID 1508620); note: potency is the fitted concentration of half-maximal effect
Outline: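 Fluorescence polarization competition: CIB1-GST (1 uM final) preincubated with compound 15 min at room temperature, then FITC-labeled alphaIIb peptide (100 nM final) added for another 15 min. Polarization read at Ex 480/Em 540.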

[10] = A High-Content qHTS Against Drug Library for the Identification of Small Molecules that Inhibit DYT1 Early Onset Primary Dystonia-Associated Cell Pathology (AID 1645839; calls by dose curve; note: potency is the fitted concentration of half-maximal effect)
Outline: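 Readout: %pathology, the punctate EGFP-TorsinA distribution from imaging, as the primary channel and cell count as the toxicity counterscreen. HEK293 Flp-In cells expressing delE TorsinA were induced with tetracycline and treated with compound for 48 h.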

[11] = molecular target: Cytochrome P450 2D6 (Homo sapiens) (UniProt P10635); assay: Cytochrome P450 family 2 subfamily D member 6 (CYP2D6) small molecule antagonists: luciferase biochemical (cell-free) qHTS assay (AID 1645840; active = well fitted curve in the direction sought with a large enough effect in the repeat runs; an effect the other way counts as inactive or inconclusive; note: nearly all actives have a fitted effect of over 55% in size; note: potency is the fitted concentration of half-maximal effect)
Outline: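 P450-Glo luminescent screen: recombinant CYP2D6 enzyme–proluciferin substrate mix preincubated with compound 10 min at room temperature, then NADPH regeneration added for 1 h at room temperature. Detection reagent added for 20 min; luciferin light read as relative luminescence units.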

[12] = molecular target: Calcium and integrin-binding protein 1 (Homo sapiens) (UniProt Q99828); assay: Validation qHTS for Identification of Calcium Integrin Binding protein 1 (CIB1) Competitor (AID 1508618)
Outline: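 In this qHTS validation, the LOPAC set (up to 114 uM) was tested for blocking CIB1 binding to a fluorescein-tagged alphaIIb peptide, with FP detection at 480/540 nm.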

[13] = Primary qHTS for small molecule stabilizers of the endoplasmic reticulum resident proteome: Secreted ER Calcium Modulated Protein (SERCaMP) assay (AID 1508630)
Outline: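 GLuc-SERCaMP-expressing SH-SY5Y cells, pretreated 16 h with compound, are challenged with thapsigargin to empty ER calcium stores; after 4 h, coelenterazine is added directly to the medium and luminescence is imaged.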

[14] = qHTS to identify inhibitors of the type 1 interferon - major histocompatibility complex class I in skeletal muscle: primary screen against the NCATS Mechanism Interrogation Plate v5.0 (MIPE) Libary (AID 1347411); note: nearly all actives have a fitted effect of over 65% in size; note: potency is the fitted concentration of half-maximal effect
Outline: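 Immortalized human C25cl48 myoblasts with HiBit knocked into endogenous HLA-B*08:01 were stimulated with 4.0 ng/ml IFN-beta and exposed to compounds (11-point 1:3 titration, top 46 uM final) for 24 hrs at 37 C; HiBiT lytic luminescence measured.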

[15] = molecular target: Calcium and integrin-binding protein 1 (Homo sapiens) (UniProt Q99828); assay: Confirmatory qHTS for Identification of Calcium Integrin Binding Protein 1 (CIB1) Competitor (AID 1508617); note: nearly all actives have a fitted effect of over 65% in size; note: potency is the fitted concentration of half-maximal effect
Outline: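 Binding competition between test compounds and fluorescent alphaIIb peptide for 1 uM CIB1-GST is monitored by FP at 480/540 nm. Final compound range is up to 114 uM; unlabeled peptide serves as reference competitor.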

Measured: Potency

Sequence of Calcium and integrin-binding protein 1 (Homo sapiens) (Q99828 whole entry, looked up): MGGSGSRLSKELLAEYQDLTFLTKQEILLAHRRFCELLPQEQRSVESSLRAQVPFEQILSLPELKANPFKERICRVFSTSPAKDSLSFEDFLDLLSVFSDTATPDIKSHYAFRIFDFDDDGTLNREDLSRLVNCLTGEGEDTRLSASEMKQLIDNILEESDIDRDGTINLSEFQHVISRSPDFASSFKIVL
Sequence of Single-stranded DNA cytosine deaminase (Homo sapiens) (Q9GZX7 whole entry, looked up): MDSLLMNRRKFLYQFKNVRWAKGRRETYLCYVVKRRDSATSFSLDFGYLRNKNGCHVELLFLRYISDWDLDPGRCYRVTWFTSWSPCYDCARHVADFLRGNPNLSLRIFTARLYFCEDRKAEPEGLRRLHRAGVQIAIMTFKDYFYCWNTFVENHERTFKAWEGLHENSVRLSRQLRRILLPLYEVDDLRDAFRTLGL
Sequence of Cytochrome P450 2D6 (Homo sapiens) (P10635 whole entry, looked up): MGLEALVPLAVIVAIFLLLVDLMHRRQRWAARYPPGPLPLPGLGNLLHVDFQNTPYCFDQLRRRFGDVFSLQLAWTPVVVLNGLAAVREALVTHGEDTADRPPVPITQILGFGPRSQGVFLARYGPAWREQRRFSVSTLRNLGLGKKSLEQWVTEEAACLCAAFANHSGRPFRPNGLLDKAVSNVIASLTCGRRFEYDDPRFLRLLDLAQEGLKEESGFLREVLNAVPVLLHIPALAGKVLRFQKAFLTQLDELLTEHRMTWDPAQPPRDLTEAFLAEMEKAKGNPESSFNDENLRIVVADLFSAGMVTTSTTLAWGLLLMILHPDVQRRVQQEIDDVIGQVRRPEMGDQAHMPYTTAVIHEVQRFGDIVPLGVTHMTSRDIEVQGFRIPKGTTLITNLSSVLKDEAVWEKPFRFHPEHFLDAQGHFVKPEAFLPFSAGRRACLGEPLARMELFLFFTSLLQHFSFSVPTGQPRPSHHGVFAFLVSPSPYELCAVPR
Sequence of Protein phosphatase 1D (Homo sapiens) (O15297 whole entry, looked up): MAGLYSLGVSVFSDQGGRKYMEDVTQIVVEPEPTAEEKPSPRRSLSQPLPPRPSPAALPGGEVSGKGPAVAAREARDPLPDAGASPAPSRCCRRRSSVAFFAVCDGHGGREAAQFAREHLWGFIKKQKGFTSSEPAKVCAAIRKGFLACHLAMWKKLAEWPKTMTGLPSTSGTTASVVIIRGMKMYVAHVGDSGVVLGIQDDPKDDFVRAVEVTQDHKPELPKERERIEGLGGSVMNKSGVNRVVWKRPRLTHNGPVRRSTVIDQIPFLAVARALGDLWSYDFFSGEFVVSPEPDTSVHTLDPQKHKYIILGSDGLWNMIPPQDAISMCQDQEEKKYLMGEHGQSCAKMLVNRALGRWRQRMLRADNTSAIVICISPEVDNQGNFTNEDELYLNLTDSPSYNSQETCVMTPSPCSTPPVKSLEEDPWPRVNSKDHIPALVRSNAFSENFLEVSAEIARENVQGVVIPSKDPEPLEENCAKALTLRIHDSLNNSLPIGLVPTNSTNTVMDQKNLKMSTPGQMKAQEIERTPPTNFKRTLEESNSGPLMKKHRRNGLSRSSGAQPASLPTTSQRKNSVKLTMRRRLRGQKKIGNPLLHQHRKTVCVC

O=C(O)CCc1nc(-c2ccccc2)c(-c2ccccc2)o1
inactive: [1] | [2] | [3] | [4] | [5] | [6] | [7] | [8] | [9] | [10] | [11]

CC1(C)CCC2=C(O1)c1ccccc1C(=O)C2=O
active: [7] 7.08 µM
inactive: [3] | [12] | [9] | [13]

C[C@]12CC[C@@H]3c4ccc(O)cc4C[C@@H](CCCCCCCCCS(=O)CCCC(F)(F)C(F)(F)F)[C@H]3[C@H]1CC[C@H]2O (some centres undefined)
inactive: [14] | [9] | [13]

NS(=O)(=O)c1cccc2c1C(=O)c1cccc(O)c1C2=O
inactive: [9]
active: [14] 0.415 µM

Clc1ccc(C(c2ccc(Cl)cc2)n2cc[n+](CC(OCc3ccc(Cl)cc3Cl)c3ccc(Cl)cc3Cl)c2)cc1 (centres undefined)
inactive: [3] | [6] | [7] | [8] | [12] | [9] | [13]

O=C(N[C@@H](c1ccccc1)[C@@H]1CCCCN1)c1cccc(C(F)(F)F)c1Cl
inactive: [14] | [9] | [13]

CCN(CC)CCNC(=O)c1ccc(N)cc1
inactive: [3] | [4] | [5] | [8] | [12] | [9] | [13] | [10] | [11]

CC(=O)Nc1ccc([C@H](C)C(=O)Nc2ncc(C(C)C)s2)cc1
inactive: [9] | [13]
active: [14] 5.87 µM

C[C@]12CCC3c4ccc(O)cc4CCC3C1CCC2=O (some centres undefined)
inactive: [14] | [9] | [13]

CC/C(=C(\c1ccccc1)c1ccc(OCCN(C)C)cc1)c1ccccc1
inactive: [3] | [4] | [5] | [6] | [7] | [8] | [13]
active: [14] 30.1 µM | [10] 11.2 µM

C=C1C(=O)[C@@]23C(CC[C@@H]1[C@H]2O)[C@@]12CO[C@]3(O)[C@@H](O)[C@@H]1C(C)(C)CC[C@@H]2O (some centres undefined)
active: [14] 6.58 µM | [15] 25.1 µM | [9] 44.7 µM
inactive: [13]

CCNc1cc(NC2CCC(O)CC2)nc(Nc2ccc3c(ccn3Cc3ccccc3)c2)n1 (centres undefined)
inactive: [14] | [9]

COc1ccc(-c2coc3cc(O)cc(O)c3c2=O)cc1
active: [14] 16.5 µM
inactive: [9]

NC(N)=Nc1nc(CSCC/C(N)=N/S(N)(=O)=O)cs1
inactive: [3] | [4] | [5] | [6] | [7] | [8] | [12] | [9] | [13] | [10]

CN1C[C@H]2c3ccccc3Oc3ccc(Cl)cc3[C@@H]2C1
active: [10] 11.2 µM | [11] 0.0062 µM
inactive: [2] | [4] | [5] | [9] | [13]

C[C@H](NC(=O)c1sccc1OCc1ccc(Cl)cc1)c1ccccc1
inactive: [14] | [9] | [13]

Clc1ccc(CCC(Cn2ccnc2)Sc2c(Cl)cccc2Cl)cc1 (centres undefined)
inactive: [14]

COc1cc2c(cc1OC)CN(CCc1ccc(NC(=O)c3cc(OC)c(OC)cc3NC(=O)c3cnc4ccccc4c3)cc1)CC2
inactive: [14] | [9] | [13]

CC(C)(C)OC(=O)N[C@H]1CCCCCC=C[C@@H]2C[C@@]2(C(=O)NS(=O)(=O)C2CC2)NC(=O)[C@@H]2C[C@@H](OC(=O)N3Cc4cccc(F)c4C3)CN2C1=O
inactive: [14] | [9] | [13]

C[C@H](NC(=O)C(=O)Nc1ccccc1C(C)(C)C)C(=O)N[C@@H](CC(=O)O)C(=O)COc1c(F)c(F)cc(F)c1F
inactive: [9]
active: [14] 13.1 µM

CC#CCn1c(N2CCC[C@@H](N)C2)nc2c1c(=O)n(Cc1nc(C)c3ccccc3n1)c(=O)n2C
inactive: [14] | [9] | [13]

O=C(O)c1c(Cl)c(Cl)c(Cl)c(Cl)c1-c1c2cc(I)c(=O)c(I)c-2oc2c(I)c(O)c(I)cc12
active: [14] 8.29 µM | [11] 4.25 µM
inactive: [15] | [13]

O=C1C[C@@H](c2ccc(O)cc2)Oc2cc(O)cc(O)c21
inactive: [14] | [9] | [13]

CC(C)C[C@H](CC(=O)O)C(=O)N[C@@H](Cc1c[nH]c2ccccc12)C(=O)N[C@@H](C)c1ccccc1
inactive: [14] | [9] | [13]

O=C(Nc1ccccc1-c1cn2c(CN3CCNCC3)csc2n1)c1cnc2ccccc2n1
active: [14] 14.7 µM
inactive: [9]

CC1CCC(C(=O)N(c2cc(C#CC(C)(C)C)sc2C(=O)O)C2CCC(O)CC2)CC1 (centres undefined)
inactive: [14] | [9] | [13]

N#Cc1ccc(NC(=O)Nc2ccccc2Br)c2n[nH]nc12
inactive: [14] | [9]

COc1cccc([C@@H](C)NCCCc2ccccc2Cl)c1
inactive: [14] | [9]

CNC(=O)c1ccc2cc(C3(O)CCn4cncc43)ccc2c1 (centres undefined)
inactive: [14] | [9] | [13]

CN(C)c1cc(NC(=O)CNC(C)(C)C)c(O)c2c1C[C@@H]1C[C@H]3[C@H](N(C)C)C(=O)C(C(N)=O)=C(O)[C@@]3(O)C(=O)C1=C2O
inactive: [2] | [8] | [9] | [10]

CC(=O)OC1C(C)OC(Oc2c(-c3ccc(O)cc3)oc3cc(O)cc(O)c3c2=O)C(O)C1OC(C)=O (centres undefined)
inactive: [14] | [9]

O=c1cc(-c2ccc(O)cc2)oc2cc(O)cc(O)c12
active: [11] 12 µM
inactive: [3] | [6] | [7] | [8] | [12] | [9] | [13]

CCCNC(=O)NS(=O)(=O)c1ccc(Cl)cc1
inactive: [3] | [4] | [5] | [6] | [7] | [8] | [12] | [9] | [13] | [10] | [11]

COc1cc(N2CCC(N3CCN(C)CC3)CC2)ccc1Nc1ncc(Cl)c(Nc2ccccc2S(=O)(=O)C(C)C)n1
active: [14] 18.6 µM
inactive: [9] | [13]

COc1ccc(-c2nc(N3CCOCC3)c3sc(CN(C)c4ncc(C(=O)NO)cn4)cc3n2)cn1
active: [14] 0.033 µM
inactive: [9] | [13]

O=C(Nc1c(Cl)cncc1Cl)c1ccc(OC(F)F)c(OCC2CC2)c1
inactive: [14] | [9] | [13]

CC(C)(C)c1ccc(C(O)CCCN2CCC(C(O)(c3ccccc3)c3ccccc3)CC2)cc1 (centres undefined)
inactive: [3] | [4] | [5] | [6] | [7] | [8] | [12] | [9]

O=C(Nc1cc(Cl)cc2c1[nH]c1cnccc12)c1cccnc1
inactive: [14] | [9]

Nc1ncnc2c1ncn2[C@@H]1O[C@@H](CO)[C@H](O)[C@H]1O
inactive: [9]

NC(=O)c1ccc2nc(-c3ccc(Oc4ccc(Cl)cc4)cc3)[nH]c2c1
inactive: [9]

Oc1ccc(C2CCN(c3ccnc4ccccc34)CC2)cc1O
inactive: [9]
